This excerpt belongs to a sample that is enriched for hits. The true hit rate is not given. A number with no mark means an inactive call. Bounds are passed on as bounds.

This is an account of results in the supplement of paper PMC3724861.

This experiment relates to T1, Caupolican (Caup) homeodomain DNA-binding domain.
T1 sequence: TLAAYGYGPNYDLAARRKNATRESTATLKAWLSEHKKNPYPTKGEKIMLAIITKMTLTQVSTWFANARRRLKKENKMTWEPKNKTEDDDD
Nature of the experiment: PBM E-score (8-mer, recovered from the published 9-mer minima) (E-score (dimensionless, -0.5 to 0.5)); Drosophila protein; higher = stronger relative binding preference, active = 0.31 or more. In a few lines:
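An enrichment score, with higher meaning stronger, expresses relative binding preference for each short DNA word. The protein used was Caup's homeodomain DNA-binding domain (residues 214-303), produced by in vitro transcription and translation and tested at 100 nM on custom-designed protein binding microarrays. The 8-mer values were recovered from published 9-mer scores, each equal to the lower of its two constituent 8-mer scores.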
Consider GACAACTC, for which the “PBM E-score” value is 0.191. Regarding CACCTACC, the “PBM E-score” value was -0.0826. To ATGTCGCA belongs 0.331 (active).

Consider AGTACGTG, for which the “PBM E-score” value was 0.0988. Then CATGGCCC, with -0.169; and AATGTATC, with 0.314 (active); and ACACTCTA, with 0.0891. To CAACTCTA belongs -0.0633. Then ATTAACAA, with 0.342 (active).

Consider GTGTTAAC, for which the “PBM E-score” value is 0.259. Then CCACGATA, with 0.0391; and CGGTAGGA, with -0.0619. In the case of CTTTGCTC, the “PBM E-score” value is -0.0311. Then ATAGACTA, with 0.115; and ACCATGCA, with 0.0966.

Take GGTACAAC: the “PBM E-score” value is 0.32 (active). As for ACAAGGAG, the “PBM E-score” value is 0.224. Then AACAAGCT, with 0.312 (active); and CTCTTGTA, with 0.299; and GCATTAGC, with -0.144. As for GACGGCTA, the “PBM E-score” value was -0.167. Then GCACACAC, with 0.0659; and ACGACAAA, with 0.194.

Take CGACCGCA: the “PBM E-score” value was -0.144. Then ACAGTACA, with 0.331 (active); and ATGTAAAC, with 0.36 (active); and AAAGGCGT, with -0.125. Then AGTACACT, with 0.181; and AGCAAGAC, with 0.0516; and GATATGAA, with 0.0673.

Turning to ACATGTCA, the “PBM E-score” value is 0.461 (active). To CGTAGTTA belongs 0.157; to GCCTTGAA, -0.119. To ATCAAAGC belongs -0.0471; to CACAAACA, 0.24. To AACGACTG belongs 0.0234; to CTGTTAAA, 0.108. Consider CTGTTCAC, for which the “PBM E-score” value is 0.147. To CGAGACAA belongs 0.0948; to AACTAACA, ≥ 0.339 (active); to ATGTAGCC, 0.145. With ACTTCTCA, the “PBM E-score” value is 0.00621. To TCATGACA belongs 0.313 (active); to AGCATGAT, 0.197; to ACAGGCGT, -0.013. To ACCATGTA belongs ≥ 0.422 (active); to AAGGCGCG, -0.205; to GACAACAA, 0.342 (active). Then AAGTGGAC, with -0.00011. Regarding AAACAACT, the “PBM E-score” value is 0.246. Turning to ATGACATG, the “PBM E-score” value was 0.422 (active). To CTGTTATC belongs 0.103; to CGATGTTC, 0.249; to GCTGTATA, 0.194. Then TATTAACA, with 0.312 (active); and CACATACA, with 0.232; and CGTACAAA, with 0.18. To GCACCGCA belongs -0.175; to CGACAACA, 0.342 (active). With CAGCCTGG, the “PBM E-score” value is -0.164. To CTATACGA belongs 0.0334; to ACATGCTC, 0.334 (active). As to GCTTACAA, the “PBM E-score” value was 0.22. Then CATTCCAC, with -0.0122. Then ACAAACCT, with 0.0926; and CCTGTTAC, with 0.254. For the sequence TACATCGA, the “PBM E-score” value is 0.314 (active).

For the sequence CGACATTA, the “PBM E-score” value was 0.202. Then GCATGAGC, with -0.0712; and ACTCCTTG, with 0.0436; and ACAAGTTC, with 0.233. Then CATCTGAC, with 0.0423; and ATAACACA, with 0.305. To AGTCGTCC belongs -0.0214; to CTTAAACA, 0.159; to AAACATTA, 0.233.

For TACATAGA, the “PBM E-score” value is 0.278.

Consider AACAACCA, for which the “PBM E-score” value was ≥ 0.324 (active). With AGTGTTTA, the “PBM E-score” value was 0.176. To CCATGCAC belongs -0.0759; to GCTTAAAA, -0.0795; to ATAACACG, ≥ 0.334 (active).

CGTTACAA: the “PBM E-score” value was 0.289. Then CAGTACAA, with 0.304; and AATATGTG, with 0.259; and CATATGTA, with 0.334 (active).

For the sequence CCTTTGTA, the “PBM E-score” value was 0.138. To AACTGGCC belongs -0.147; to CTCTAGGC, -0.16. Take CTTGTACC: the “PBM E-score” value is 0.389 (active). For the sequence AAGCATAA, the “PBM E-score” value is 0.0796. Then GAGTAACC, with -0.034. As for GTATACAC, the “PBM E-score” value is 0.249. Then AGCAACAC, with 0.186; and CGTGTCGA, with 0.281; and AGCATGTG, with 0.222. Turning to GGCGAGTA, the “PBM E-score” value was -0.0986. Then AGTGGACC, with -0.151. Then ATAACATA, with 0.356 (active); and AAACACGA, with ≥ 0.351 (active).

GTTGTCAA: the “PBM E-score” value was 0.339 (active).

Regarding CCATGACA, the “PBM E-score” value was 0.137. Then ATTATGTA, with 0.327 (active); and CCCATGTA, with 0.326 (active); and CGCGTACC, with -0.0687. To ATGTTGTG belongs 0.282; to GTGTCAAC, 0.272. To AACATCAG belongs 0.231; to CTCGTGAA, 0.027; to CCGTGTGA, 0.0813. As to GCGTTTAC, the “PBM E-score” value is -0.0438. Then CTGTGTAA, with 0.294. As to ATGTTCAC, the “PBM E-score” value was 0.334 (active). Then TACTGCAA, with 0.125.
